Source: PubChem
An excerpt weighted towards active compounds, which were near 9.7% of everything screened.
BAP1 block: inhibitors of BAP1 deubiquitinase, primary screen, biochemical, Ub-AMC fluorescence, kinetic; recombinant BAP1, Ub-AMC hydrolysis fluorescence kinetic; active compounds read low; calls only at 20 µM; 72,000 tested, 0.48% active;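 active = activity remaining at or below 50% of control, provided the compound also passes the data quality filters; inactive = the rest, including low values that fail the filters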
Target sequence (Q92560 whole entry, looked up): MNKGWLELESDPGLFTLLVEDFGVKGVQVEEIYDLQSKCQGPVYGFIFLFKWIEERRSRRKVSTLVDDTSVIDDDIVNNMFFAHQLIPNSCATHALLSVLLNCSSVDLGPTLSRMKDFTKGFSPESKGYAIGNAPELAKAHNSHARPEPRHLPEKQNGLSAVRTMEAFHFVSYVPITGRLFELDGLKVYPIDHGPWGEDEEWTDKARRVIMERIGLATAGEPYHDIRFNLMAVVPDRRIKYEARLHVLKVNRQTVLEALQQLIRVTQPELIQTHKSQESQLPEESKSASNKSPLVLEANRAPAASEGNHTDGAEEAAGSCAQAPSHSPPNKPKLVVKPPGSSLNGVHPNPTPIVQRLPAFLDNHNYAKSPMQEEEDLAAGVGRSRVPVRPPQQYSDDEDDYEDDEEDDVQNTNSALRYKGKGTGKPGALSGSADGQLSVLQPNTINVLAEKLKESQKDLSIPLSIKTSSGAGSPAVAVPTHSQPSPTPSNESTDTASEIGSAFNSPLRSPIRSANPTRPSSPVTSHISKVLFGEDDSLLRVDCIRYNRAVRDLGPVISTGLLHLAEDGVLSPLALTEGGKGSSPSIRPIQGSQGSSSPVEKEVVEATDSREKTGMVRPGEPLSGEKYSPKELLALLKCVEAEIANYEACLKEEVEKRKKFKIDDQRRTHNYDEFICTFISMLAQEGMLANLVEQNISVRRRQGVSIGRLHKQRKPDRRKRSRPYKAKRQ
WNV protease inh: inhibitors of WNV NS2B-NS3 protease, primary screen, biochemical, fluorogenic substrate | Genome polyprotein (West Nile virus), P06935 | z-score (test concentration not listed) | AID 577, 2007 | 65,000 tested, 0.18% active | fluorogenic substrate Ex360/Em465; active compounds read low; in the data active = z-score below about -3
A340 absorber: compound light absorbance at 340 nm, profiling panel, artefact control, biochemical, MLSMR library, data from PS, PMK, MK assays. compound absorbance at 340 nm, fold over control. fold change at 10 µM. 65,000 tested, under 10 active. AID 708, 2007;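 active = at 10 µM dose, initial 340 nm absorbance at least 2 fold that of control wells; inactive = change under 2 fold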;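 also: initial absorbance extrapolated from kinetic A340 decline of NADH oxidation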
M1 antagonist: antagonists of rat M1 muscarinic receptor; Muscarinic acetylcholine receptor M1 (Rattus norvegicus), P08482; CHO-M1 cells, Fluo-4 calcium, ACh EC80 antagonist mode; active compounds read low; B-score at 10 µM; 64,000 tested, 3.4% active;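 active = calcium fluorescence response, raw or row-and-column corrected B-score, differing from the plate sample mean either way at a set confidence level, mostly lower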
Fluor 339 460: intrinsic fluorescence of library compounds, ex339/em460 – biochemical, MLSMR library, data from DPM-DC assay, artefact control, profiling panel; 65,000 tested, 5.5% active; fluorescence fold increase at 10 µM; compound autofluorescence, ex339/em460 nm, NADH buffer; active compounds read high; 1 = no-compound wells, NADH background;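 active = at 10 µM, mean starting fluorescence two-fold or more over control wells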;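 also: signal is the first read of a kinetic run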
M1 agonist: M1 muscarinic receptor agonists, primary screen, CHO-M1 cells, Fluo-4 calcium, agonist mode. Muscarinic acetylcholine receptor M1. Fluo-4 calcium fluorescence; active compounds read high. B-score at 10 µM. 64,000 tested, 3% active;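 active = fluorescence rise, raw or as B-score row- and column-corrected plate score, outside the 99.7% band of its plate's samples, either direction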
Numbers stand for hits; - = inactive; . = no result given.

SMILES | BAP1 block | WNV protease inh | A340 absorber | M1 antagonist | Fluor 339 460 | M1 agonist
O=c1nc(-c2ccccc2)cc(-c2ccccc2)[nH]1 | - | - | - | . | 2.18 | .
COc1cc(Br)c(C2C(C(=O)OC3CCCC3)=C(C)NC3=C2C(=O)CCC3)cc1OC (stereo not given) | - | . | . | . | . | .
Cn1c(/N=C/c2cc(Cl)ccc2O)nc2ccccc21 | - | - | - | - | - | 2.5
Cc1ccccc1OCCCN1CCCC1 | - | - | - | - | - | -
Cc1nn(C)c(C)c1CN(C)C(=O)c1cc2nc(-c3ccco3)cc(C(F)(F)F)n2n1 | - | - | - | - | 2.5 | -
CCOC(=O)c1cc(C#N)c(SCC(=O)c2cc(C#N)c(SC)nc2C)[nH]c1=O | . | - | - | - | 2.04 | -
Cc1cccc(OC(=O)CC2CS(=O)(=O)CC2CC(=O)Oc2cccc(C)c2)c1 (stereo not given) | - | . | . | . | . | .
CCC(=O)N1CCc2cc(OC)c(OC)cc2C1COc1ccc(C(=O)OC)cc1 (stereo not given) | - | - | - | - | - | -
CCC(NC(=O)c1ccccc1O)c1ccccc1 (stereo not given) | - | - | - | - | 3.7 | -
CCOC(=O)c1c(N)sc(C(=O)Nc2cc(C)ccc2C)c1C | - | . | . | . | . | .
Oc1ccccc1-c1nnc(-c2ccc(C(F)(F)F)cc2)o1 | - | - | - | - | 2.49 | -
Cc1cc(NCCCN2CCOCC2)n2ncc(-c3ccc(Cl)cc3)c2n1 | - | - | - | - | 3.9 | -
CCC(O)(CC)C12CC3CC(CC(C3)C1)C2 | - | . | . | . | . | .
CCc1ccc(NC2=C(Cl)C(=O)N(c3ccccc3Cl)C2=O)cc1 | - | . | . | . | . | .
CCOC(=O)N1CCN(C(=O)c2cnn3c(C)c(Cc4ccc(C)cc4)c(C)nc23)CC1 | - | - | - | - | 4.1 | -
Cc1cc(C(F)(F)F)nc(SCC(=O)NCc2cccc(C(F)(F)F)c2)n1 | - | . | . | . | . | .
Cc1csc2ncc(C(=O)Nc3ccccc3Cl)c(=O)n12 | - | - | - | - | 2 | -
O=C1CCC(=O)N1c1nc2n(n1)C(c1ccccc1)C=C(c1ccc(Br)cc1)N2 (stereo not given) | - | - | - | - | - | 26
COC(=O)c1[nH]c2ccccc2c1NC(=O)Oc1ccccc1 | - | - | - | - | 2.3 | -
Cc1nc(SCC(=O)CC(=O)OC(C)C)c(C#N)c(C)c1C | - | - | - | - | - | -
O=c1c(-c2ccc(F)cc2)coc2cc(O)ccc12 | - | - | - | - | 2.2 | -
COCCN(CCOC)C(=O)c1cc2c(=O)n3ccccc3nc2s1 | . | - | - | - | 4.94 | -
CCN1CCN(CNC(=O)c2cnccn2)CC1 | - | -4.8 | - | - | - | -
Cc1csc2ncc(C(=O)Nc3ccccc3F)c(=O)n12 | - | - | - | - | - | -
CC1=C(C(=O)Nc2ccccc2)C(c2cccnc2)n2nc(-c3cccnc3)nc2N1 (stereo not given) | - | - | - | - | - | -
SMILES | BAP1 block | WNV protease inh | A340 absorber | M1 antagonist | Fluor 339 460 | M1 agonist
O=C(Nc1nc2c(Cl)cccc2s1)c1ccc(Br)o1 | - | - | - | - | - | -
CN(CC#CCC(O)(c1ccccc1)C1CCCC1)Cc1ccccc1 (stereo not given) | - | . | . | . | . | .
O=c1nc2n3ccccc3ncc-2s1 | - | . | . | . | . | .
CCN1CCN(C(=O)C2c3cc(OC)c(OC)cc3C(=O)N3CCc4ccccc4C23)CC1 (stereo not given) | - | -3.2 | - | - | - | -
O=S(=O)(Nc1ccc(-c2nc3cccnc3s2)cc1)c1cccs1 | . | - | - | - | 2.1 | -
COc1cccc(Cn2c(=S)[nH]c3ccc(N4CCOCC4)cc3c2=O)c1 | - | - | - | - | 3.7 | -
CN(C)C(=O)COc1ccc2cc(-c3ccccc3)c(=O)oc2c1 | - | - | - | - | 3 | -
CCOC(=O)N1CCN(CC(=O)Nc2c(C(=O)OC)[nH]c3ccccc23)CC1 | - | - | - | - | - | -
CCN(CC)CCOC(=O)c1ccc(N)cc1 | - | . | . | . | . | .
Cc1cc(C)nc(NS(=O)(=O)c2ccc(NC(=O)c3ccc4c(c3)OCO4)cc2)n1 | - | - | - | - | - | -
COCc1cc(C)nc2sc(C(=O)OC(C)C)c(N)c12 | - | - | - | - | 2.1 | -
Cc1cc(C)c2c(n1)nn1c(NCCCN(C)C)cc(C)nc21 | . | - | - | - | 3.9 | -
Cc1onc(-c2ccccc2)c1C(=O)Nc1nnc(-c2ccncc2)s1 | . | - | - | . | 3.8 | -
Cc1cc(=O)[nH]c(/N=C(\N)N2CCc3ccccc32)n1 | - | . | . | . | . | .
COC(=O)c1ccc(Oc2c(C)oc3c(CN4CCN(C)CC4)c(O)ccc3c2=O)cc1 | - | - | - | - | 3.8 | -
COc1ccc(-c2csc(NC(=O)c3ccc(S(=O)(=O)N4CCc5ccccc54)cc3)n2)cc1 | - | . | . | . | . | .
CCOc1nc(-c2ccccc2)ccc1-c1noc(-c2ccncc2)n1 | - | - | - | - | 3.3 | -
CC1(C)CC(=O)C2=C(C1)Nc1ccccc1N(C(=O)Cc1ccc(Cl)cc1)C2c1cccs1 (stereo not given) | - | . | . | . | . | .
COc1ccc(S(=O)(=O)NCc2ccco2)cc1C(=O)O | - | . | . | . | . | .
Cc1cc(N2CCCCCC2)nc(-c2ccccc2O)n1 | . | - | - | - | 3.8 | -
O=C(CSc1n[nH]c(-c2ccc(S(=O)(=O)N3CCCCC3)cc2)n1)Nc1nccs1 | - | - | - | - | 2.6 | -
Cc1c(C(=O)O)cnc2cc(-c3ccc(Cl)cc3)nn12 | - | - | - | - | 2.1 | -
Cc1cc(C)c2c(n1)nn1c(NCCOCCO)cc(C)nc21 | . | - | - | - | 3.9 | -
Cc1cc(NCc2ccccc2)nc(-c2ccccc2O)n1 | - | - | - | - | 2.2 | -
Cc1ccc(-c2nc(C#N)c(NCc3cccc4c3OCO4)o2)cc1 | - | - | - | - | 2.64 | -
SMILES | BAP1 block | WNV protease inh | A340 absorber | M1 antagonist | Fluor 339 460 | M1 agonist
Cc1ccc(N2C(=O)c3cccc(Cl)c3C2=O)cc1 | - | . | . | . | . | .
O=C1CC(c2ccc(F)cc2)Cc2nc(N3CCN(c4ccccc4)CC3)ncc21 (stereo not given) | . | - | - | - | - | -
CN(C)c1ccc(NC(=O)COc2ccc(Br)cc2)cc1 | - | . | . | . | . | .
CC(=O)c1cccc(NC(=O)c2cc3nc(C)cc(C)n3n2)c1 | - | - | - | - | 2.5 | -
COc1ccc(NC(=O)c2cnn3c(C(F)(F)F)cc(-c4ccc(OC)c(OC)c4)nc23)c(OC)c1 | - | . | . | . | . | .
COc1ccccc1-c1nnc(Nc2nc3c(OC)cccc3s2)o1 | . | - | - | - | - | -
COc1ccc(C2NC(=O)NC(C)=C2C(=O)OC2CCC(C)CC2)c(OC)c1 (stereo not given) | - | . | . | . | . | .
